Where “and” joins values, the source holds several entries; their conditions need not be identical. Identical values can stand only once. Compounds without any hit were thinned out: in the full panel of roughly 83,000, 20% have a hit.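 Single-concentration screen, 48 h exposure, 96-well plates. Endpoint: percent growth. Below 10 = active.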 Calls of active or inactive are those of the source.
Key:
Test in all cases: NCI-60 one-dose screen, 48 h (100 = growth as untreated, 0 = no growth, -100 = all killed)
Settings in all cases: 10 µM unless noted
[1] = tested on: NCI-H23 lung
[2] = tested on: NCI-H226 lung
[3] = tested on: NCI-H322M lung
[4] = tested on: HOP-62 NSCLC
[5] = tested on: NCI-H460 lung
[6] = tested on: HOP-92 NSCLC
[7] = tested on: NCI-H522 lung
[8] = tested on: A549/ATCC NSCLC
[9] = tested on: 786-0 renal
[10] = tested on: COLO 205 colon

Measured: growth

C#C[C@]1(O)CC[C@H]2[C@@H]3CC=C4c5sc(Nc6ccc(C)cn6)nc5CC[C@]4(C)[C@H]3CC[C@@]21C
inactive: [2] 11.5% | [3] 25.1% | [8] 16.6%
active: [1] 1.46% | [4] 6.21% | [5] 5.32% | [6] -1.7% | [7] -21.5% | [9] -53.2% | [10] -24.4%

C=C1CCc2nc(SCC(=O)O)ccc2N1
inactive: [1] 95.6% | [2] 99% | [3] 105% | [4] 103% | [5] 102% | [6] 120% | [7] 96.7% | [8] 108% | [9] 106% | [10] 107%

CCCCCN1C(=O)/C(=c2\sc3n(c2=O)C2C(NN=3)N(CC)C(=O)N2CC)c2cccc(C)c21 (stereo not given)
inactive: [1] 70% | [2] 42.4% | [3] 82.7% | [4] 44.2% | [5] 30.9% | [6] 70.2% | [7] 30.4% | [8] 68.6% | [9] 76% | [10] 38.7%

O=C(N/N=C/c1cc2ccccc2nc1Cl)c1cc(-c2nc3ccccc3[nH]2)nc2ccccc12
inactive: [1] 96.2% | [2] 100% | [3] 99.9% | [4] 97.9% | [5] 104% | [6] 72.4% | [7] 83.6% | [8] 95.1% | [9] 85.3% | [10] 98.3%

Cc1[nH]c(C(=O)Nc2ccccc2OCc2cccc(C(=O)NC3CCNC3)c2)c(Cl)c1Cl (stereo not given)
inactive: [2] 87.2% | [3] 70.2% | [6] 70.2%
active: [1] 8.19% | [4] 6.22% | [5] -62.9% | [7] -0.407% | [8] -51.2% | [9] -69.2% | [10] -43.3%

N#C/C(=C\c1ccc(-c2ccc(Cl)c(Cl)c2)o1)C(=O)Nc1ncc(Cc2ccc(Cl)cc2)s1
inactive: [1] 38.2% | [2] 73.6% | [3] 33% | [4] 72.1% | [6] 81.5% | [7] 47.1% | [8] 11.6% | [9] 11.4% | [10] 55.8%
active: [5] -42.4%

CCCCc1nc2c(N)nc3ccccc3c2n1Cc1cccc(CN)c1
inactive: [1] 72.6% | [2] 87.1% | [3] 81.2% | [4] 57.3% | [5] 19.7% | [7] 72.7% | [8] 69.5% | [9] 66.7% | [10] 44%
active: [6] -0.82%

CCCCCCCCCC(=O)NC(C)(C)C(=O)N1CCC[C@H]1C(=O)N[C@@H](CC(C)C)C(=O)N[C@@](C)(CC)C(=O)N[C@@H](CCC(N)=O)C(=O)N[C@H](CCC(N)=O)C(=O)NC(C)(C)C(=O)NC(C)(C)C(=O)N[C@@H](CCC(N)=O)C(=O)N[C@H](CC(C)C)C(=O)N[C@H](CO)CC(C)C
-72% (active) and 49.1% (inactive): [8]
-88.1% (active) and 18.4% (inactive): [3]
active: [1] -85.9% and -32.1% | [2] -71.3% and -31.6% | [4] -70.9% and -64.1% | [5] -83.6% and -71% | [6] -91.1% and -43.9% | [7] -83.3% and -75.7% | [9] -82.1% and -64.3% | [10] -63% and -63.6%

NS(=O)(=O)c1ccc(Nc2nc(Nc3ccccc3)nc(N3N=C(c4ccc(Cl)cc4)CC3c3ccc(Cl)cc3)n2)cc1 (stereo not given)
inactive: [1] 54.8% | [2] 55.1% | [3] 64.5% | [4] 75.8% | [5] 20.1% | [6] 75% | [7] 83.6% | [8] 66.7% | [9] 65.8%
active: [10] 8.73%

C=C(C)[C@@H]1CC[C@]2(C(=O)NC3CCCCC3)CC[C@]3(C)[C@H](CC[C@@H]4[C@@]5(C)CC[C@H](N)C(C)(C)[C@@H]5CC[C@]43C)[C@@H]12
inactive: [1] 106% | [2] 94.2% | [3] 108% | [4] 104% | [5] 98.7% | [6] 73.1% | [7] 93.2% | [8] 91.9% | [9] 84.6% | [10] 52.9%

CCOC(=O)c1ccc(NC2=C(Cl)C(=O)c3nc(C)ccc3C2=O)cc1
inactive: [1] 52% | [2] 85.5% | [3] 96.7% | [4] 113% | [5] 79.3% | [6] 103% | [7] 24.1% | [8] 94.3% | [9] 55.5% | [10] 58.9%

CCCCOc1ccc(S(=O)(=O)N2CCN(c3nc(C)cc(N4CCOCC4)n3)CC2)cc1
inactive: [1] 41.7% | [2] 67.2% | [3] 62.2% | [4] 59% | [6] 18.2% | [7] 88.8% | [8] 27.3% | [9] 33.4%
active: [5] 1.22% | [10] 5.81%

CCCCCCN1C=C/C(=C\C(=O)n2ccc3ccccc32)c2ccccc21
inactive: [2] 52.9% | [3] 93.5% | [4] 89.6% | [5] 87.7% | [6] 82.6% | [7] 57.7% | [8] 84.3% | [9] 86.6% | [10] 87.3%
active: [1] 9.61%

C=C(C=O)[C@@H]1CC[C@]2(C(=O)O)CC[C@]3(C)C(CC[C@@H]4[C@@](C)(CCC#N)[C@H](C(=C)C=O)CC[C@]43C)[C@@H]12 (stereo not given in full)
active: [2] -16.4%
inactive: [1] 17.6% | [3] 98.6% | [4] 115% | [5] 96.7% | [6] 13.6% | [7] 81.4% | [8] 82.7% | [9] 59.7% | [10] 108%

O=C1Nc2cc(Cl)ccc2/C1=C\c1ccc(OCc2ccccc2)cc1
inactive: [1] 94.3% | [2] 92.9% | [3] 99.5% | [4] 96.2% | [5] 104% | [6] 109% | [7] 99.8% | [8] 105% | [9] 105% | [10] 110%

Cn1cc(-c2nc(N)nnc2-c2c[nH]c3ccc(Br)cc23)c2cc(F)ccc21
inactive: [1] 93.3% | [2] 96.6% | [3] 86.1% | [4] 103% | [5] 97.7% | [6] 98.7% | [7] 89.1% | [8] 103% | [9] 98.3% | [10] 103%

O=C(CSc1nnc(-c2ccc(Cl)cc2)n1-c1ccccc1)Nc1ccc(Cl)cc1
active: [6] -5.1% | [9] -50.2%
inactive: [1] 29.1% | [2] 16% | [3] 41.2% | [4] 82.8% | [5] 19.4% | [7] 39.5% | [8] 21.5% | [10] 90.2%

CN1CCN(CC#CCn2c3c(c4ccccc42)C[C@]2(C)[C@H]4CC=C5[C@@H]6CC(C)(C)CC[C@]6(C(=O)N6CCOCC6)CC[C@@]5(C)[C@]4(C)CC[C@H]2C3(C)C)CC1
inactive: [1] 74% | [2] 85.7% | [3] 94.9% | [4] 91.7% | [5] 17.6% | [6] 22.5% | [7] 97% | [8] 41.9% | [9] 76.3% | [10] 87.3%

Cn1cc(C2=C(c3coc4cc(Br)ccc34)C(=O)NC2=O)c2ccccc21
inactive: [1] 86.8% | [2] 74.8% | [3] 82.2% | [4] 71% | [5] 98.6% | [6] 93.4% | [7] 72% | [8] 71.6% | [9] 83.7% | [10] 71.3%

COc1ccc2[nH]cc(-c3nn4cc(-c5ccncc5)nc4s3)c2c1
inactive: [1] 70.2% | [2] 76.5% | [3] 78.2% | [4] 69.9% | [5] 51.3% | [6] 28.9% | [7] 51% | [8] 74.6% | [9] 79.8% | [10] 47%

Brc1cccc(-c2cc(-c3ccc4c(c3)OC=CO4)[nH]n2)c1
inactive: [1] 58.2% | [2] 78% | [3] 49.8% | [4] 58.1% | [5] 15.1% | [6] 96.3% | [7] 29.4% | [8] 37.5% | [9] 70.4% | [10] 36.1%

COc1ccc2sc(NC(=O)CCCCCCNC(=O)C(O)(O)C(F)(F)F)nc2c1
active: [1] 1.72% | [3] 4.96% | [4] -3.09% | [5] 7.12% | [6] -12.7% | [7] -42.7% | [8] 2.41% | [10] -69.9%
inactive: [2] 24.6% | [9] 13.1%

Cc1ccc(-c2nc(SCC(=O)c3ccccc3)nc(Nc3ccc(S(N)(=O)=O)cc3)c2C#N)cc1
inactive: [1] 34.5% | [2] 71.4% | [3] 99.5% | [4] 26.2% | [5] 65.2% | [6] 37.6% | [7] 87.1% | [8] 87.4% | [9] 46.3% | [10] 101%

CCN(CC)S(=O)(=O)c1ccc(-c2nc(C(Cl)Cl)nc3cc(-c4ccc(F)cc4)nn23)cc1
inactive: [1] 21.7% | [2] 77.3% | [3] 41.4% | [4] 10.3% | [5] 10.2% | [7] 79.3% | [8] 17.8% | [9] 76.5%
active: [6] -3.41% | [10] 8.9%

CCN(CC)CCOc1ccc(C(=C(C)Cc2ccc(OC)cc2)c2ccc(OCCN(CC)CC)cc2)cc1
inactive: [1] 82.6% | [2] 81.3% | [3] 81.5% | [4] 62.6% | [5] 38.4% | [6] 19.9% | [7] 76.8% | [8] 52.6% | [9] 60.5%
active: [10] -78.2%

COc1ccc(-c2nc(C#N)c(N3CCC(S(=O)(=O)N4CCOCC4)CC3)o2)cc1
inactive: [1] 94.5% | [2] 93.9% | [3] 97.2% | [4] 99.2% | [5] 103% | [6] 99.3% | [7] 89.5% | [8] 98.1% | [9] 94.2% | [10] 111%
